This note sets out measurements from PubChem BioAssay (Tox21).

Records with an inconclusive call do not appear. The source made the active and inactive calls. Unless noted, the call rests on the fitted dose curve; in most records, active means well fitted curve in the direction sought with a large enough effect in the repeat runs; inconclusive means weak or mixed curves; inactive means no such curve, though single readings can be large; an effect the other way counts as inactive or inconclusive.

Experiment [1] in a line: qHTS assay to identify small molecule antagonists of the glucocorticoid receptor (GR) signaling pathway - cell viability counter screen (AID 720693). Further: nearly all actives have a fitted effect of over 55% in size. Further: potency means the concentration at half of the fitted maximal effect.
Experiment [2] is described as follows: qHTS assay for identifying genotoxic compounds that show differential cytotoxicity against isogenic chicken DT40 cell lines with known DNA damage response pathways - wild type cell line (AID 743012). Further: nearly all actives have a fitted effect of over 60% in size. Further: potency means the concentration at half of the fitted maximal effect. In short, it runs like this: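 Wild type DT40, 300 cells/well, ~0.5 h settle at 37 C/5% CO2; compounds in DMSO added by pintool; 40 h at 37 C/5% CO2; CellTiter-Glo, 30 min RT; luminescence.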

Experiment [3] is described as follows: qHTS assay for identifying genotoxic compounds that show differential cytotoxicity against isogenic chicken DT40 cell lines with known DNA damage response pathways - Rev3 mutant cell line (AID 743014). Further: nearly all actives have a fitted effect of over 55% in size. Further: potency means the concentration at half of the fitted maximal effect.
Experiment [4] can be described thus: qHTS assay for identifying genotoxic compounds that show differential cytotoxicity against isogenic chicken DT40 cell lines with known DNA damage response pathways - Rad54/Ku70 mutant cell line (AID 743015). Further: nearly all actives have a fitted effect of over 60% in size. Further: potency means the concentration at half of the fitted maximal effect.
The nature of experiment [5]: qHTS assay to identify small molecule antagonists of the androgen receptor (AR) signaling pathway - cell viability counter screen (AID 743033; further: nearly all actives have a fitted effect of over 45% in size; further: potency means the concentration at half of the fitted maximal effect).
In experiment [6] the target is Androgen receptor (Homo sapiens) (UniProt P10275). Put plainly: qHTS assay to identify small molecule agonists of the androgen receptor (AR) signaling pathway using the MDA cell line (AID 743040; further: nearly all actives have a fitted effect of over 20% in size; further: potency means the concentration at half of the fitted maximal effect). In short, it runs like this: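 MDA-kb2 breast carcinoma cells stably carrying an MMTV-driven luciferase reporter (AR- and GR-responsive) were seeded and held 5 h at 37C, 0% CO2, then exposed to compounds in DMSO for 16 h. Luminescence was read 30 min after ONE-Glo addition.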

For experiment [7] the target is unchanged. Put plainly: qHTS assay to identify small molecule antagonists of the androgen receptor (AR) signaling pathway (AID 743035; active means well fitted inhibition curve with a large enough effect in the signal ratio in the repeat runs, not every such curve was filed as active; the % refers to the signal ratio). In short, it runs like this: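 Fluorescence from a beta-lactamase FRET substrate (LiveBLAzer B/G, 2 h, room temperature) measured inhibition of R1881-stimulated signaling in GeneBLAzer AR-UAS-bla HEK293 cells exposed to compound for 16 h at 37C.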

The target is the same in experiment [8]. Put plainly: qHTS assay to identify small molecule agonists of the androgen receptor (AR) signaling pathway (AID 743036; active means well fitted activation curve with a large enough effect in the signal ratio in the repeat runs, with a control signal flat, not every such curve was filed as active; the % refers to the signal ratio). Put shortly: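 In this Tox21 qHTS, 2,000 HEK293 AR-bla cells per well were incubated with compounds for 16 h at 37C and 5% CO2. Fluorescence intensity was recorded 2 h after adding LiveBLAzer B/G FRET substrate at room temperature.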
Experiment [9] in a line: qHTS assay to identify small molecule antagonists of the androgen receptor (AR) signaling pathway using the MDA cell line - cell viability counter screen (AID 743041; further: nearly all actives have a fitted effect of over 45% in size). Put shortly: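 MDA-kb2 AR-luc human breast carcinoma cells (MMTV-luciferase, AR/GR responsive) were treated with compounds plus R1881 agonist for 16 h at 37 °C. Viability was read as CellTiter-Fluor fluorescence in the same wells as the reporter assay.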

In experiment [10] the target is Androgen receptor (Homo sapiens) (UniProt P10275). Description: qHTS assay to identify small molecule antagonists of the androgen receptor (AR) signaling pathway using the MDA cell line (AID 743042; further: nearly all actives have a fitted effect of over 55% in size; further: potency means the concentration at half of the fitted maximal effect). Put shortly:
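MDA-kb2 cells (human breast carcinoma, stably carrying an MMTV-luciferase reporter responsive to AR and GR) were plated at 3,000 cells/well and preincubated 5 hr at 37C, then given compound plus R1881 agonist for 16 h. ONE-Glo luminescence was read.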

Sequence of Androgen receptor (Homo sapiens) (P10275 whole entry, looked up): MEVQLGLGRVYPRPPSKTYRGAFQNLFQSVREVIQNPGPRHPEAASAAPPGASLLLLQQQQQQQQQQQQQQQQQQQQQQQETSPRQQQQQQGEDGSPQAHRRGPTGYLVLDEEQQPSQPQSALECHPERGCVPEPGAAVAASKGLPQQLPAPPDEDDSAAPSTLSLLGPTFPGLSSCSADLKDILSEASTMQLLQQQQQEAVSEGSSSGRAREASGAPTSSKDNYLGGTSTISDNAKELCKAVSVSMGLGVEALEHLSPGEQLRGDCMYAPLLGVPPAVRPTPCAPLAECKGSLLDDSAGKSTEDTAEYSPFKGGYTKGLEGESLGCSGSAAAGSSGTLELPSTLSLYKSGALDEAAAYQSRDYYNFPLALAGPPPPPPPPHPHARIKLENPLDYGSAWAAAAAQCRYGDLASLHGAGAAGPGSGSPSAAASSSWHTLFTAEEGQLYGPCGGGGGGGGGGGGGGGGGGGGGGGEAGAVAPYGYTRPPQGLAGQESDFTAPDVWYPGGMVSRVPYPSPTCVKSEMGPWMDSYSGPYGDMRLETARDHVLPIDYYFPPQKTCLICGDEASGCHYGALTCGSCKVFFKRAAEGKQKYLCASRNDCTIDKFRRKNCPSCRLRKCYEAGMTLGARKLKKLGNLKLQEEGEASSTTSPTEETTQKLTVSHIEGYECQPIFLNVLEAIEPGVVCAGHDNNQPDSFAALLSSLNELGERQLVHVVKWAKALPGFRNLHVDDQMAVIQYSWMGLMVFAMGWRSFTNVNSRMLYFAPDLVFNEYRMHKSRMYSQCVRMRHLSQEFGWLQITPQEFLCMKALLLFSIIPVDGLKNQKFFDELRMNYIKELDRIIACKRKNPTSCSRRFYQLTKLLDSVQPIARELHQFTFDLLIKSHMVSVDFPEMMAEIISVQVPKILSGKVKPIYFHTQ

With `Nc1cccc2c(N)cccc12`, the Potency result in [1], in [5] and in experiment [6] was “inactive” each time. In addition, the Potency in experiment [2] is 54.5 µM (active); in experiment [3], 47.2 µM (active); in [4], 41.6 µM (active).

Turning to `Nc1ccc(F)cc1`, the Potency entry in [1], in experiment [2], in [3], in [4], in experiment [5] and in experiment [7] was “inactive” throughout. In addition, the Potency result in [6], in experiment [9] and in [10] was “inactive” throughout. Also, the outcome in experiment [8] was inactive.

For `CCC(Cl)CC(Cl)C(Cl)C(Cl)C(Cl)C(C)Cl` (centres undefined), the Potency result in experiment [1], in experiment [2], in [3], in experiment [4], in [5] and in [6] was “inactive” in each case. Further, the Potency result in [9] and in experiment [10] was “inactive” in each case.

In the case of `CCCOC(=O)c1c(Cl)c(Cl)c(Cl)c(Cl)c1C(=O)OCCC`, the Potency result in experiment [1] is “inactive”. In addition, the Potency in experiment [2] was 54.5 µM (active); in [3] it was 61.1 µM (active); in [4] it was 61.1 µM (active).

`C[C@H](CS)C(=O)N1CCC[C@H]1C(=O)O`: the Potency result in experiment [1], in experiment [2], in experiment [3], in [4], in [5] and in experiment [6] was “inactive” in each case. In addition, the Potency result in experiment [9] and in experiment [10] was “inactive” throughout. In experiment [8], the outcome was inactive.

With `CC(=O)OCC(C)C`, the Potency result in [1], in [2], in [3], in [4], in experiment [5] and in experiment [9] was “inactive” each time. For the same compound, in experiment [10], the Potency result is “inactive”. Also, the compound was called inactive in experiment [8].

As to `BrC(Br)C(Br)Br`, the Potency result in experiment [1], in experiment [2], in experiment [3], in experiment [4], in [5] and in [7] was “inactive” in each case. The Potency entry in experiment [6], in experiment [9] and in experiment [10] was “inactive” throughout. In experiment [8], the outcome was inactive.

Consider `CC(C)N=C=NC(C)C`, for which the Potency entry in experiment [1], in experiment [2], in [3], in experiment [4], in [5] and in experiment [9] was “inactive” throughout.

On to `CCCCC[C@H](O)/C=C/[C@H]1[C@H](O)CC(=O)[C@@H]1C/C=C\CCCC(=O)O`, for which the Potency result in experiment [1], in [2], in experiment [3], in experiment [4], in experiment [5] and in experiment [6] was “inactive” each time. Besides, the Potency entry in [9] was “inactive”.

In the case of `CCCCCCCC(=O)OCCCCCC`, the Potency result in experiment [1], in [2], in [3], in experiment [4], in experiment [5] and in experiment [7] was “inactive” throughout. Also, the Potency result in experiment [6], in [9] and in [10] was “inactive” in each case. Also, the outcome in experiment [8] was inactive.

For the compound `O=NN(CCCl)C(=O)NCCCl`, the Potency entry in experiment [1], in experiment [2], in experiment [3], in experiment [4], in experiment [5] and in experiment [6] was “inactive” in each case. Further, the Potency entry in experiment [9] and in experiment [10] was “inactive” each time. In experiment [8], the outcome was inactive.

As to `CCC(C)(C)C(=O)O`, the Potency result in experiment [1], in experiment [2], in experiment [3], in [4], in experiment [5] and in [7] was “inactive” each time. Further, the Potency result in [9] and in experiment [10] was “inactive” each time. In [8], the call was inactive.

As to `CCc1ccc(C)cc1`, the Potency entry in experiment [1], in experiment [2], in experiment [3], in experiment [4], in experiment [5] and in [7] was “inactive” in each case. The Potency entry in [6], in experiment [9] and in experiment [10] was “inactive” each time. Further, in [8], the call was inactive.

As to `CSCC[C@H](NC(=O)[C@H](Cc1c[nH]c2ccccc12)NC(=O)CCNC(=O)OC(C)(C)C)C(=O)N[C@@H](CC(=O)O)C(=O)N[C@@H](Cc1ccccc1)C(N)=O`, the Potency result in experiment [1], in experiment [2], in [3], in [4], in [5] and in [9] was “inactive” each time.

`COc1ccc(-c2cc(=S)ss2)cc1`: in experiment [1], the Potency entry is “inactive”. The Potency in [2] was 26.6 µM (active).

Consider `O=C(O)CCC(=O)c1ccc(-c2ccccc2)cc1`, for which the Potency result in [1], in experiment [2], in experiment [3], in [4], in experiment [5] and in experiment [7] was “inactive” each time. In addition, the Potency result in experiment [6], in experiment [9] and in experiment [10] was “inactive” each time.

For `CC(C)(O)CCc1ccccc1`, the Potency entry in experiment [1], in experiment [2], in [3], in [4], in experiment [5] and in experiment [9] was “inactive” each time.

Turning to `CC(C)(C)S`, the Potency entry in experiment [1], in experiment [2], in [3], in experiment [4] and in experiment [5] was “inactive” throughout.

As for `CC1CCC(C(C)CS)CC1S` (centres undefined), in experiment [1], the Potency was 49 µM (active). For the same compound, the Potency entry in experiment [2], in experiment [3], in [4], in experiment [5], in experiment [7] and in [6] was “inactive” in each case. Besides, the Potency result in experiment [9] and in experiment [10] was “inactive” throughout. For the same compound, the result in experiment [8] was inactive.

As for `CCC1CCC(CCC(=O)O)C1` (centres undefined), the Potency result in experiment [1], in experiment [2], in experiment [3], in experiment [4] and in experiment [5] was “inactive” each time.

On to `CC(C)CC(O)CC(C)C`, for which the Potency result in experiment [1], in experiment [2], in [3], in [4] and in [5] was “inactive” throughout.

In the case of `CC12CC3CC(C)(C1)CC(N)(C3)C2`, the Potency result in experiment [1] and in [5] was “inactive” throughout. Further, the values for the Potency in experiment [2], in [3] and in experiment [4] were 26.6 µM (active), 29.8 µM (active) and 29.8 µM (active), respectively.

Consider `CC(CCc1ccc(O)cc1)NCCc1ccc(O)c(O)c1` (centres undefined), for which the Potency result in [1] and in experiment [5] was “inactive” each time. Besides, the Potency was 13.3 µM (active) in experiment [2], 26.6 µM (active) in experiment [3] and 23.7 µM (active) in [4].

Consider `CCOC(=O)c1ccc(NC(=O)CN2CCCCC2)cc1`, for which the Potency result in [1], in [5], in experiment [7], in [6], in experiment [9] and in experiment [10] was “inactive” each time. Moreover, the Potency in experiment [2] is 11.9 µM (active); in [3], 10.6 µM (active); in experiment [4], 10.6 µM (active). Besides, the outcome in [8] was inactive.

For the compound `O=C(O)/C=C/c1ccc(O)c(O)c1`, the Potency result in experiment [1], in [2], in experiment [3], in [4], in experiment [5] and in experiment [9] was “inactive” in each case. Moreover, the Potency result in [10] is “inactive”. Further, the Potency in experiment [6] was 27.5 µM (active).

In the case of `CNS(=O)(=O)c1cc(C(=O)N2CCC(CCN3C4CCC3CC(n3c(C)nc5ccccc53)C4)(c3cccc(F)c3)CC2)c(Cl)cc1F` (centres undefined), the Potency is 54.9 µM (active) in experiment [1]; 3.06 µM (active) in [2]; 5.45 µM (active) in experiment [3]; 6.11 µM (active) in experiment [4]; 15.5 µM (active) in experiment [5]; 34.4 µM (active) in [10]. Moreover, in experiment [6], the Potency entry was “inactive”.

Turning to `CCCCCCCCCCCCCC(=O)OCC(O)CO` (centres undefined), the Potency entry in [1], in experiment [2], in [5], in experiment [7], in experiment [6] and in [9] was “inactive” each time. For the same compound, the Potency result in experiment [10] was “inactive”. Further, the Potency in [3] and in experiment [4] was 43.3 µM (active) in each case. Besides, in [8], the compound was called inactive.
